Among the data in PubChem BioAssay AID1345085 (National Center for Advancing Translational Sciences (NCATS), 2018) are Potency values, retold here.

Records with an inconclusive call do not appear. A call without a number means that no potency is given here. The source made the active and inactive calls. The call rests on the fitted dose curve; in most records, active means well fitted cell-killing curve with a large enough effect; inconclusive means small, poorly fitted or top-dose-only effect, or effect the other way; inactive means no such curve, though single readings can be large or run the other way. *1 amine or outer side, *2 acyl side, *3 side chain or, on linkers, in order; H or OH if unused. Where a SMILES comes first, the peptide text is derived from it. Bridges are numbered along the chain shown (N, C = ends). Roman numbers before positions name the chains, in order. [ ]: non-standard residue; d: D form. Actinocin(9to1) = Cc1c2oc3c(C)ccc(C(=O)[*:1])c3nc-2c(C(=O)[*:2])c(N)c1=O; NMeV = CN[C@H](C(=O)O)C(C)C; Sar = CNCC(=O)O
Potency means the concentration at half of the fitted maximal effect.

The test system of this experiment is C33A. The experiment can be described thus: Confirmatory qHTS for gynecologic anti-cancer compounds from libraries of approved drugs and bioactive compounds. Further: nearly all actives have a fitted effect of over 55% in size. As to conditions: gynecologic cancer cell panel viability, ATPlite luminescence, 48 h; series mostly up to 57.6 µM. The procedure, abridged:
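ATP-based luminescent viability (ATPlite) after 48 h drug treatment at 37 °C, 5% CO2, across 57.5 uM–0.977 nM in 1:3 steps. Cells seeded at 1,000 per well 16 h beforehand; IC50 values computed, HEK 293T as selectivity control.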
For the compound `CC(C)n1nc(-c2cc3cc(O)ccc3[nH]2)c2c(N)ncnc21`, the Potency was 3.06 µM (active). Regarding `Cc1cnc(Nc2ccc(OCCN3CCCC3)cc2)nc1Nc1cccc(S(=O)(=O)NC(C)(C)C)c1`, the Potency entry was “inactive”.

In the case of `C[C@@H](Oc1cc(-c2cnn(C3CCNCC3)c2)cnc1N)c1c(Cl)ccc(F)c1Cl`, the Potency was 24.3 µM (active). Next, `N#CC1(c2cccc(C(=O)Nc3cc(Oc4ccc5nc(NC(=O)C6CC6)sc5n4)ccc3F)c2Cl)CC1`: “inactive”. In the case of `COc1ccc2c(c1OC)C(=O)O[C@@H]2[C@H]1c2c(cc3c(c2OC)OCO3)CCN1C` it was “inactive”; in that of `O=C(CCCCCCNC(=O)c1cnc(N(c2ccccc2)c2ccccc2)nc1)NO`, 10.9 µM (active). In the case of `c1nc2nc(Nc3ccc(N4CCOCC4)cc3)nc(NC3CCCCC3)c2[nH]1` it was “inactive”.

Regarding `Cc1ccn(-c2ccc(-c3ncco3)cc2)c(=O)c1-c1ccc2nc(N)ncc2c1`, the Potency result is “inactive”. In the case of `O=c1cc(CN2CCOCC2)occ1OCCCCCSc1ccnc2cc(C(F)(F)F)ccc12` it was “inactive”; in that of `CO[C@@]12[C@H](COC(N)=O)C3=C(C(=O)C(C)=C(N)C3=O)N1C[C@@H]1N[C@@H]12`, “inactive”. Next, `Cc1c(C)n(Cc2ccc(-c3ccccc3C(=O)O)cc2)c2ccc(C(=O)N[C@@H](C)c3ccc([N+](=O)[O-])cc3)cc12`: “inactive”; `NC1(c2ccc(-c3nc4ccn5c(=O)[nH]nc5c4cc3-c3ccccc3)cc2)CCC1`: “inactive”.

Turning to `Cn1cnc2c(F)c(Nc3ccc(Br)cc3Cl)c(C(=O)NOCCO)cc21`, the Potency result was “inactive”. For the compound `COc1c(C)c2c(c(O)c1C/C=C(\C)CCC(=O)OCCN1CCOCC1)C(=O)OC2`, the Potency was 2.73 µM (active).

Take `CN1C(=O)C(Cc2c[nH]c3ccccc23)NC1=S` (stereo not drawn): the Potency entry is “inactive”. Next, `Cc1[nH]c2ccccc2c1CCNCc1ccc(/C=C/C(=O)NO)cc1`: 0.243 µM (active). Consider `Fc1cc(-c2cccc3ncc(-c4cnn(C5CCNCC5)c4)nc23)cc(F)c1CN1CCOCC1`, for which the Potency is 24.3 µM (active). Next, `O=C(CCCCCCC(=O)Nc1ccccc1)NO`: 3.43 µM (active). Next, `CCCCc1nc2cc(/C=C/C(=O)NO)ccc2n1CCN(CC)CC`: 1.53 µM (active); `CN(C)/N=N/c1nc[nH]c1C(N)=O`: “inactive”; `CC(Oc1ccc2[nH]nc(/C=C/c3cnn(CCO)c3)c2c1)c1c(Cl)cncc1Cl` (stereo not drawn): “inactive”.

As to `CC1(C)[C@@H](O)CC[C@]2(C)[C@H]3C(=O)C=C4[C@@H]5C[C@@](C)(C(=O)O)CC[C@]5(C)CC[C@@]4(C)[C@]3(C)CC[C@@H]12`, the Potency entry was “inactive”. In the case of `COc1cc(-c2nn(C3CCC(N4CCN(C(C)=O)CC4)CC3)c3ncnc(N)c23)ccc1NC(=O)c1cc2ccccc2n1C` (stereo not drawn) it was “inactive”; in that of `CC(C)Nc1cc(-c2c[nH]c(C(=O)N[C@H](CO)c3cccc(Cl)c3)c2)c(Cl)cn1`, “inactive”; in that of `COC(C(=O)N1Cc2[nH]nc(NC(=O)c3ccc(N4CCN(C)CC4)cc3)c2C1)c1ccccc1` (stereo not drawn), “inactive”. `COc1cc2nccc(Oc3ccc(NC(=O)C4(C(=O)Nc5ccc(F)cc5)CC4)cc3)c2cc1OC`: the Potency is 15.3 µM (active).

Take `OCc1ccc(-c2ccc(-c3ccc(CO)s3)o2)s1`: the Potency result was “inactive”. In the case of `CN(C)CCC(CSc1ccccc1)Nc1ccc(S(=O)(=O)NC(=O)c2ccc(N3CCN(Cc4ccccc4-c4ccc(Cl)cc4)CC3)cc2)cc1[N+](=O)[O-]` (stereo not drawn) it was “inactive”; in that of `Cc1c2oc3c(C)ccc(C(=O)N[C@@H]4C(=O)N[C@H](C(C)C)C(=O)N5CCC[C@H]5C(=O)N(C)CC(=O)N(C)[C@@H](C(C)C)C(=O)O[C@@H]4C)c3nc-2c(C(=O)N[C@@H]2C(=O)N[C@H](C(C)C)C(=O)N3CCC[C@H]3C(=O)N(C)CC(=O)N(C)[C@@H](C(C)C)C(=O)O[C@@H]2C)c(N)c1=O` (I: T[dV]P[Sar][NMeV] / II: T[dV]P[Sar][NMeV]; ester I:1-I:C, II:1-II:C; linker I:N-II:N via Actinocin(9to1)), 0.385 µM (active); in that of `Cc1cnc(Nc2ccc(CN3CCOCC3)cc2)nc1Nc1cccc(S(=O)(=O)NC(C)(C)C)c1`, 21.7 µM (active). Next, `CCCc1nn(C)c2c(=O)[nH]c(-c3cc(S(=O)(=O)N4CCN(C)CC4)ccc3OCC)nc12`: “inactive”; `Cc1cncc2cccc(S(=O)(=O)N3CCCN(C(=O)CN)C[C@@H]3C)c12`: “inactive”; `C#C[C@]1(O)CC[C@H]2[C@@H]3CCC4=CC(=O)CC[C@@H]4[C@H]3CC[C@@]21CC`: “inactive”.
